Inconclusive results are not listed. More than one record can exist for a structure, and the calls need not agree. Activity calls are given as the source filed them. How the source made its calls, unless noted: active means hit-call score of the fitted dose curve at least 0.9, where 1 is the maximum; inconclusive means response in the unintended direction; inactive means score below 0.9.
Columns and labels:
[1] = molecular target: human Retinoic Acid Receptor beta (RARb), RARB (gene 5915) (UniProt P10826); test: ATG_RARb_TRANS: Attagene TRANS-FACTORIAL HepG2 Assay for human Retinoic Acid Receptor beta (AID 2283004)
Outline: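 HepG2 cells were transiently transfected with GAL4-UAS reporter units that report activity of exogenous chimeric NR-Gal4 proteins, then exposed to compound for 24 h. Reporter mRNA was quantified by RT-PCR with capillary electrophoresis fluorescence, as gain of signal over DMSO.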

[2] = molecular target: Nuclear receptor subfamily 1 group I member 2 (Homo sapiens) (UniProt O75469); test: ATG_PXR_TRANS: Attagene TRANS-FACTORIAL HepG2 Assay for human Pregnane X Receptor (PXR) (AID 2283008)
Outline: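 HepG2 cells transiently transfected with GAL4-UAS reporter units and PXR-Gal4 chimera, exposed 24 h. Reporter mRNA quantified by RT-PCR, fluorescent labelling, HpaI digestion and capillary electrophoresis; gain of signal vs DMSO.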

[3] = molecular target: human RAR-related Orphan Receptor beta (RORb), RORB (gene 6096) (UniProt Q92753); test: ATG_RORb_TRANS: Attagene TRANS-FACTORIAL HepG2 Assay for human RAR-related Orphan Receptor beta (RORb) (AID 2283010)
Outline: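 Readout is reporter-gene mRNA induction, detected as fluorescence after RT-PCR and capillary electrophoresis, fitted for gain of signal against DMSO controls. Transiently transfected HepG2 liver cells carrying GAL4-UAS reporter constructs were treated for 24 hours.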

[4] = molecular target: human RAR-related Orphan Receptor gamma (RORg), RORC (gene 6097) (UniProt P51449); test: ATG_RORg_TRANS: Attagene TRANS-FACTORIAL HepG2 Assay for human RAR-related Orphan Receptor gamma (RORg) (AID 2283011)
Outline: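 HepG2 cells transiently transfected with GAL4-UAS reporter units and chimeric RORg-Gal4 construct; after 24 h chemical exposure, reporter mRNA measured by RT-PCR with fluorescent capillary electrophoresis, gain of signal fitted against DMSO.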

[5] = molecular target: Retinoic acid receptor RXR-alpha (Homo sapiens) (UniProt P19793); test: ATG_RXRa_TRANS: Attagene TRANS-FACTORIAL HepG2 Assay for human Retinoid X Receptor alpha (RXRa) (AID 2283012)
Outline: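 Transient transfection of human HepG2 with multiple GAL4-UAS reporter constructs; 24 h compound exposure; total RNA isolated, reverse-transcribed, PCR-amplified, 6-FAM labelled, HpaI-cut, resolved by capillary electrophoresis. Positive-direction fit versus DMSO.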

[6] = molecular target: Retinoic acid receptor alpha (Homo sapiens) (UniProt P10276); test: ATG_RARa_TRANS: Attagene TRANS-FACTORIAL HepG2 Assay for human Retinoic Acid Receptor alpha (RARa) (AID 2283005)
Outline: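 HepG2 transiently transfected with multiplex GAL4-UAS reporter units including a human RARa–GAL4 chimera; 24 h compound exposure. Reporter mRNA quantified by RT-PCR, 6-FAM labeling and capillary electrophoresis; gain of signal versus DMSO.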

[7] = molecular target: Peroxisome proliferator-activated receptor gamma (Homo sapiens) (UniProt P37231); test: ATG_PPARg_TRANS: Attagene TRANS-FACTORIAL HepG2 Assay for human Peroxisome Proliferator-activated Receptor-gamma (PPARg) (AID 2283007)
Outline: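 HepG2 cells are transiently transfected with GAL4-UAS reporter units driven by chimeric NR-Gal4 fusions and dosed for 24 h. Reporter mRNA is quantified by RT-PCR, 6-FAM labelling, HpaI digestion and capillary electrophoresis. Induction is scored against DMSO.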

[8] = molecular target: human Retinoic Acid Receptor gamma (RARg), RARG (gene 5916) (UniProt P13631); test: ATG_RARg_TRANS: Attagene TRANS-FACTORIAL HepG2 Assay for human Retinoic Acid Receptor gamma (RARg) (AID 2283009)
Outline: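 Transient transfection of HepG2 with multi-reporter constructs, then 24 h chemical treatment. Total RNA isolated, reverse-transcribed, PCR-amplified, fluorescently labelled and resolved by capillary electrophoresis; activity scored as mRNA induction versus DMSO.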

[9] = molecular target: human Thyroid Receptor alpha (THRa1), THRA (gene 7067) (UniProt P10827); test: ATG_THRa1_TRANS: Attagene TRANS-FACTORIAL HepG2 Assay for human Thyroid Receptor alpha (THRa1) (AID 2283014)
Outline: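 HepG2 cells transiently transfected with chimeric NR-Gal4 and GAL4-UAS reporter units, dosed 24 h. Reporter mRNA quantified by RT-PCR, fluorescent labeling, HpaI digestion and capillary electrophoresis; gain-of-signal fit versus DMSO.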

[10] = read-out: Intercellular Adhesion Molecule 1 (ICAM1), ICAM1 (gene 3383); test: BSK_3C_ICAM1: BioMAP Diversity Plus: 3C Assay for Intercellular Adhesion Molecule 1 (ICAM1) Biomarker Activity (AID 2283003; active means hit-call score of the fitted dose curve at least 0.9, where 1 is the maximum; inactive means score below 0.9); conditions: primary human endothelial cells (HUVEC); actives raise or lower the signal
Outline: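 ICAM-1 levels measured by ELISA after HUVEC cultures in the 3C system had been dosed for 24 h. Gain or loss of signal relative to DMSO was fitted in both directions.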

[11] = BSK_3C_Proliferation: Cell Proliferation Assessment in the BioMAP Diversity Plus: 3C Assay (AID 2283006; active means hit-call score of the fitted dose curve at least 0.9, where 1 is the maximum; inactive means score below 0.9;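 on AC50: potency may reflect either rise or fall in cell number versus DMSO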); conditions: primary human endothelial cells (HUVEC)
Outline: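 Read-out is total protein by SRB absorbance at 560 nm, taken as a proxy for relative cell number. Primary human umbilical vein endothelium cultured below confluence was dosed for 48 h, TCA-fixed and SRB-stained; curves were fitted bidirectionally versus DMSO.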

[12] = molecular target: human Retinoid X Receptor beta (RXRb), RXRB (gene 6257) (UniProt P28702); test: ATG_RXRb_TRANS: Attagene TRANS-FACTORIAL HepG2 Assay for human Retinoid X Receptor beta (RXRb) (AID 2283013)
Outline: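 Transfect HepG2 with GAL4-UAS multi-reporter constructs (chimeric NR-Gal4, TRANS format); dose compound 24 h; isolate RNA, RT-PCR, FAM primer extension, HpaI digest; quantify by capillary electrophoresis; positive direction vs DMSO.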

[13] = read-out: E-selectin (Homo sapiens) (UniProt P16581); test: BSK_3C_Eselectin: BioMAP Diversity Plus: 3C Assay for Eselectin Biomarker Activity (AID 2283015; active means hit-call score of the fitted dose curve at least 0.9, where 1 is the maximum; inactive means score below 0.9); conditions: primary human endothelial cells (HUVEC); actives raise or lower the signal
Outline: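 Primary human umbilical vein endothelial cells (3C system), read 24 h after compound addition; E-selectin measured by ELISA. Bidirectional curve fitting against DMSO baseline; cytotoxicity by parallel SRB total-protein staining.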

[14] = read-out: Interleukin-1 alpha (IL1a), IL1A (gene 3552); test: BSK_BE3C_IL1a: BioMAP Diversity Plus: BE3C Assay for Interleukin-1 alpha (IL1a) Biomarker Activity (AID 2283016; active means hit-call score of the fitted dose curve at least 0.9, where 1 is the maximum; inactive means score below 0.9); conditions: primary human bronchial epithelial cells; actives raise or lower the signal
Outline: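 BE3C primary human bronchial epithelium; cpd 24 h; IL-1a by ELISA; bidirectional fit vs DMSO; parallel SRB (0.1% SRB, 10% TCA fix, 560 nm) for cytotoxicity.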

[15] = read-out: Monocyte Chemoattractant Protein-1 (MCP1), CCL2 (gene 6347); test: BSK_3C_MCP1: BioMAP Diversity Plus: 3C Assay for Monocyte Chemoattractant Protein-1 (MCP1) Biomarker Activity (AID 2283017; active means hit-call score of the fitted dose curve at least 0.9, where 1 is the maximum; inactive means score below 0.9); conditions: primary human endothelial cells (HUVEC); actives raise or lower the signal
Outline: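 Human umbilical vein endothelial cells (3C system) exposed to chemicals for 24 h; MCP-1 quantified by ELISA against the DMSO baseline with bidirectional fitting, and parallel SRB staining used to assess cytotoxicity.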

[16] = read-out: Monocyte Chemoattractant Protein-1 (MCP1), CCL2 (gene 6347); test: BSK_4H_MCP1: BioMAP Diversity Plus: 4H Assay for Monocyte Chemoattractant Protein-1 (MCP1) Biomarker Activity (AID 2283018; active means hit-call score of the fitted dose curve at least 0.9, where 1 is the maximum; inactive means score below 0.9); conditions: primary human endothelial cells (HUVEC); actives raise or lower the signal
Outline: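 ELISA read-out of MCP-1 from human vascular endothelial primary cells taken at 24 hours after compound exposure. Activity was fitted in both directions relative to DMSO, which served as negative control.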

[17] = read-out: Human Leukocyte Antigen - DR isotype (HLADR), HLA-DRA (gene 3122); test: BSK_3C_HLADR: BioMAP Diversity Plus: 3C Assay for Human Leukocyte Antigen - DR isotype (HLADR) Biomarker Activity (AID 2283019; active means hit-call score of the fitted dose curve at least 0.9, where 1 is the maximum; inactive means score below 0.9); conditions: primary human endothelial cells (HUVEC); actives raise or lower the signal
Outline: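 HUVEC monoculture, HLA-DR measured by ELISA 24 h after chemical dosing. Fitted bidirectionally against DMSO baseline; parallel SRB staining assessed cytotoxicity, with 3C proliferation read by SRB at 48 h.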

[18] = read-out: Interleukin-8 (IL8), CXCL8 (gene 3576); test: BSK_3C_IL8: BioMAP Diversity Plus: 3C Assay for Interleukin-8 (IL8) Biomarker Activity (AID 2283020; active means hit-call score of the fitted dose curve at least 0.9, where 1 is the maximum; inactive means score below 0.9); conditions: primary human endothelial cells (HUVEC); actives raise or lower the signal
Outline: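 ELISA read-out of IL-8 from human umbilical vein endothelium, measured 24 h after chemical dosing. Activity is expressed relative to DMSO negative control, with both increases and decreases fitted.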

[19] = molecular target: human Peroxisome Proliferator-activated Receptor delta (PPARd), PPARD (gene 5467) (UniProt Q03181); test: ATG_PPARd_TRANS: Attagene TRANS-FACTORIAL HepG2 Assay for human Peroxisome Proliferator-activated Receptor delta (PPARd) (AID 2283002)
Outline: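 HepG2 cells transiently transfected with GAL4-UAS multiplexed reporter units driven by exogenous chimeric NR-GAL4 proteins; 24 h compound exposure. Reporter mRNA measured by RT-PCR, 6-FAM primer extension, HpaI digestion and capillary electrophoresis; gain of signal fitted relative to DMSO.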

Measured: AC50

Sequence of human RAR-related Orphan Receptor beta (RORb), RORB (gene 6096) (Q92753 whole entry, looked up, the tested form may be a part): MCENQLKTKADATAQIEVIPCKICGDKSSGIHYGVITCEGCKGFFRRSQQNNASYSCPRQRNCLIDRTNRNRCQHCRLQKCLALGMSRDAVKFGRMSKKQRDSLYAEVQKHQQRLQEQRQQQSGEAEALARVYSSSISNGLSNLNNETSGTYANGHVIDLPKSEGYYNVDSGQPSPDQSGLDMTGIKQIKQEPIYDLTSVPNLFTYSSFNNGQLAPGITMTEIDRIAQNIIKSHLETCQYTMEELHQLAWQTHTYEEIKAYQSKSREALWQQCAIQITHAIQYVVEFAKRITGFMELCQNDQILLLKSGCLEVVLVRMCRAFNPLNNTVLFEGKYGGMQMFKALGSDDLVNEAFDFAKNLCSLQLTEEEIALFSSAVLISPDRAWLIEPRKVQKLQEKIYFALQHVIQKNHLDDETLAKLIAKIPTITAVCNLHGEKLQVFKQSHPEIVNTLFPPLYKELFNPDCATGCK
Sequence of Nuclear receptor subfamily 1 group I member 2 (Homo sapiens) (O75469 whole entry, looked up, the tested form may be a part): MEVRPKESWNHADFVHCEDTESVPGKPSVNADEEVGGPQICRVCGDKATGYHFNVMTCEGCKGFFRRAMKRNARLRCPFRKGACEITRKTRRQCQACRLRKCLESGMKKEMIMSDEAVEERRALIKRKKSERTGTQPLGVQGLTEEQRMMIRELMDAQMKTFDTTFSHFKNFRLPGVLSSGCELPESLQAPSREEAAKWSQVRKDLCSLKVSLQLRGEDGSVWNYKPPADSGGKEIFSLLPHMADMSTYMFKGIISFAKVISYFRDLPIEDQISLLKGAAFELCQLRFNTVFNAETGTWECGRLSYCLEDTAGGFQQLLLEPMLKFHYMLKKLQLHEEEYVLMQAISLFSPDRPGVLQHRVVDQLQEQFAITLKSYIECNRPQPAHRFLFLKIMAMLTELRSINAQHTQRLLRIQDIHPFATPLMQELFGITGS
Sequence of E-selectin (Homo sapiens) (P16581 whole entry, looked up): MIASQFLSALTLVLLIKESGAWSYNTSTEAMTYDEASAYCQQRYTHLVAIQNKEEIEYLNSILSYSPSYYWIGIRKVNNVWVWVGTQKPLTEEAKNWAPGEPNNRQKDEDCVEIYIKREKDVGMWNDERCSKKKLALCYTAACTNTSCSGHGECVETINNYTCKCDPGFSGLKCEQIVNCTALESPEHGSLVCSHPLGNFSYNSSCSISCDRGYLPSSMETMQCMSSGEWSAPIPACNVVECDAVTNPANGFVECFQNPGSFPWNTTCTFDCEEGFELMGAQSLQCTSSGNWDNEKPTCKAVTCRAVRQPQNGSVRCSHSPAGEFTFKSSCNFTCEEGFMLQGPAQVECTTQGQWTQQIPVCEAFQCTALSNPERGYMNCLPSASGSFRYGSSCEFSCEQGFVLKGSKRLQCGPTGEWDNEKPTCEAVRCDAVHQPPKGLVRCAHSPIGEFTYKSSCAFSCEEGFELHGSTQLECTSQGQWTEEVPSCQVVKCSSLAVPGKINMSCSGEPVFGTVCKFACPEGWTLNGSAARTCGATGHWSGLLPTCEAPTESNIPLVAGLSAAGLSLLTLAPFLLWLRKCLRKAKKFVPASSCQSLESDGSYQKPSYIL
Sequence of Retinoic acid receptor RXR-alpha (Homo sapiens) (P19793 whole entry, looked up, the tested form may be a part): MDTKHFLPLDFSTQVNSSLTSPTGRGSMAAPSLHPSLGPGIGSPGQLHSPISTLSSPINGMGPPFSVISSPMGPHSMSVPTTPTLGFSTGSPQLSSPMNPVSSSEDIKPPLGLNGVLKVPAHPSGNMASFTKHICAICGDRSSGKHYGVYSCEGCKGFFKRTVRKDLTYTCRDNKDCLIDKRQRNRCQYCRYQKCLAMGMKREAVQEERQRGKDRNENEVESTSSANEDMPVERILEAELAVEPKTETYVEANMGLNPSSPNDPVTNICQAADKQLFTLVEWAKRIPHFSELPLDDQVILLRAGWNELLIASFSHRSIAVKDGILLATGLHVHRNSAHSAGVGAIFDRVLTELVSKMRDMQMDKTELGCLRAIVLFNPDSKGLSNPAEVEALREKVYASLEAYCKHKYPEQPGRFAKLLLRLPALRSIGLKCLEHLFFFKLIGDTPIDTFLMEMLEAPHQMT
Sequence of Retinoic acid receptor alpha (Homo sapiens) (P10276 whole entry, looked up, the tested form may be a part): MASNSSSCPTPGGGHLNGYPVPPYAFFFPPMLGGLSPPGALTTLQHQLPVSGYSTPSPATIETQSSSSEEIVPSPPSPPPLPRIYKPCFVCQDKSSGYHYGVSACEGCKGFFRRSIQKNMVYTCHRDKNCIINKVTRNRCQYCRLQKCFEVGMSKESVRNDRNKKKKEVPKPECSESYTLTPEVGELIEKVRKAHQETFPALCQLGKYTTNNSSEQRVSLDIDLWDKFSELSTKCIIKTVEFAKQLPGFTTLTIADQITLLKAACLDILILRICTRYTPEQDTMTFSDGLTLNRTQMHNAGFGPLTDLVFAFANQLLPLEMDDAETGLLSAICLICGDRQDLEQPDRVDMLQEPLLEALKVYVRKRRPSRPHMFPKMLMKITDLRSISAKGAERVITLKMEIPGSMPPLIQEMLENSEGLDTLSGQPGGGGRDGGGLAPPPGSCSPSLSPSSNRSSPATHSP
Sequence of human Thyroid Receptor alpha (THRa1), THRA (gene 7067) (P10827 whole entry, looked up, the tested form may be a part): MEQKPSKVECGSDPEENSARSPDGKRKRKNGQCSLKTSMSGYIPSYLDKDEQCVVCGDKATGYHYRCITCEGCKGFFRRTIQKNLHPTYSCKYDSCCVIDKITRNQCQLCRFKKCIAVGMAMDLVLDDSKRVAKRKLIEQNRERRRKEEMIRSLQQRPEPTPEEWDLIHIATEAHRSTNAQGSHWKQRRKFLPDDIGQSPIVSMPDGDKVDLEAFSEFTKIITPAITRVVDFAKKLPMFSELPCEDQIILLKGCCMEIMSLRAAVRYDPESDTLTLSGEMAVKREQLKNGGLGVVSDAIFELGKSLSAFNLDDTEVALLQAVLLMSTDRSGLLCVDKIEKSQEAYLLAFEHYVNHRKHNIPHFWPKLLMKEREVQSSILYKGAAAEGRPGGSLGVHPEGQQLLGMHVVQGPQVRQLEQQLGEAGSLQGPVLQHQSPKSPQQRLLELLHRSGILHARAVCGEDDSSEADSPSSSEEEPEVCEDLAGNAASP
Sequence of human Retinoic Acid Receptor gamma (RARg), RARG (gene 5916) (P13631 whole entry, looked up): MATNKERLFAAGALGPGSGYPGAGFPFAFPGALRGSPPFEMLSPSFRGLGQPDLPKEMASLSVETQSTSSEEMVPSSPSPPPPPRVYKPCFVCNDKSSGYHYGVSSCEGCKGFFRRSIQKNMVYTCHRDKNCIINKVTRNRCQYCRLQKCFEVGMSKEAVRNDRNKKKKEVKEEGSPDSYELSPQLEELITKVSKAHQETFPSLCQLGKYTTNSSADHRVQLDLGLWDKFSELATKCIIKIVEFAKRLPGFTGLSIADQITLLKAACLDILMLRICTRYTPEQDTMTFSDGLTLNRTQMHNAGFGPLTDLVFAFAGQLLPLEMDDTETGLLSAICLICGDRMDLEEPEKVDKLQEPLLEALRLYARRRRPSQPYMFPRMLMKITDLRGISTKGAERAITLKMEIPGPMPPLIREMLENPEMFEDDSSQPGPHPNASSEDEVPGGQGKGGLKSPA
Sequence of human Retinoid X Receptor beta (RXRb), RXRB (gene 6257) (P28702 whole entry, looked up, the tested form may be a part): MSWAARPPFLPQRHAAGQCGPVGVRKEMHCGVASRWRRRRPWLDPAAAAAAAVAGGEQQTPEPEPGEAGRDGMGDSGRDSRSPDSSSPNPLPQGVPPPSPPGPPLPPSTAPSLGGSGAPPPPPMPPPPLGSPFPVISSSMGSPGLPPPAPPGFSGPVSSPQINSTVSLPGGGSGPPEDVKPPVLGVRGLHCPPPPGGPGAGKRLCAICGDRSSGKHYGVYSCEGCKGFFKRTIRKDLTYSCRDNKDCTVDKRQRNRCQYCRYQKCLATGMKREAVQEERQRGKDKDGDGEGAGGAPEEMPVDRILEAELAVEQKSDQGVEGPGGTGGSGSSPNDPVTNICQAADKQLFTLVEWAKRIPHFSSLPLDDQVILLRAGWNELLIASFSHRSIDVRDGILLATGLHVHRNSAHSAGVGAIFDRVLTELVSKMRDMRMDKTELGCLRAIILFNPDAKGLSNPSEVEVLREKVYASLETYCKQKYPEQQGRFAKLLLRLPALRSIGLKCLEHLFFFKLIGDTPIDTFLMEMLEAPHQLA
Sequence of human Retinoic Acid Receptor beta (RARb), RARB (gene 5915) (P10826 whole entry, looked up, the tested form may be a part): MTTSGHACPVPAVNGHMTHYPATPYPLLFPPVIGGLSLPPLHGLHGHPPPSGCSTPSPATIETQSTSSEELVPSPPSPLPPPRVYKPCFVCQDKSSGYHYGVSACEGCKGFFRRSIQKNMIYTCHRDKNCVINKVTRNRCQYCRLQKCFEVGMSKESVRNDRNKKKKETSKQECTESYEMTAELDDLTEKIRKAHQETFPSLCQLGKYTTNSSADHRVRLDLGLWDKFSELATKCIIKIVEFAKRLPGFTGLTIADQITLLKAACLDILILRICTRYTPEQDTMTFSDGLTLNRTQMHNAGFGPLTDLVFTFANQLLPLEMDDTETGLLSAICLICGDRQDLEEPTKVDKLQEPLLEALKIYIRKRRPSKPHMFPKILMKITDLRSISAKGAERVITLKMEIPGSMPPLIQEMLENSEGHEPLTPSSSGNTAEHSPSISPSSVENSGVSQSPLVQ
Sequence of Peroxisome proliferator-activated receptor gamma (Homo sapiens) (P37231 whole entry, looked up, the tested form may be a part): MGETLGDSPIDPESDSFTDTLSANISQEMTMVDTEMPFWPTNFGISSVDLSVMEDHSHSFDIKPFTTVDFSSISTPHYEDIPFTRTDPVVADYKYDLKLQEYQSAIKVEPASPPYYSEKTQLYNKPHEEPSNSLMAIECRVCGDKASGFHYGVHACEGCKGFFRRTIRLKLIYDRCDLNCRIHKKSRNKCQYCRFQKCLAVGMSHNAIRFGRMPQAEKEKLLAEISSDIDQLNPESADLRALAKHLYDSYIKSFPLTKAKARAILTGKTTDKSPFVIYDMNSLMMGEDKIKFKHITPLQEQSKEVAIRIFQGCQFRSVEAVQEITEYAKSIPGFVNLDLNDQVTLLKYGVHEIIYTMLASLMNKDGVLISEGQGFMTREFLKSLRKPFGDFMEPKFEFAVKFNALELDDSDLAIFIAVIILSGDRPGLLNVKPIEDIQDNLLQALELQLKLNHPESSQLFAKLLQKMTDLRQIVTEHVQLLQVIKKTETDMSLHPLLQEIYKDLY

CC(C)OCCO
inactive: [1] | [2] | [3] | [4] | [5]

C[C@H]1C[C@@H](O)CC(C)(C)C1
inactive: [1] | [6] | [7] | [2] | [8] | [3] | [5] | [9]

CCOc1ccccc1O
inactive: [6] | [7] | [2] | [3] | [5] | [9]

O=C(Nc1ccc2c(O)c(N=Nc3ccc(N=Nc4ccc(S(=O)(=O)O)cc4)cc3)c(S(=O)(=O)O)cc2c1)c1ccccc1
inactive: [10] | [11] | [7] | [2] | [5] | [12] | [9] | [13] | [14] | [15] | [16] | [17] | [18]
active: [18] 20 µM

CCC(=O)O[C@@H]1C[C@H]2CC[C@]1(C)C2(C)C
inactive: [1] | [6] | [2] | [8] | [3] | [5]

Brc1ccc(Br)c(Br)c1
active: [12] 137 µM
inactive: [6] | [7] | [2] | [8] | [3] | [4]

CSc1c(Cl)c(Cl)c(Cl)c(Cl)c1Cl
inactive: [1] | [8]
active: [7] 6.23 µM | [2] 8.95 µM | [5] 27.3 µM | [12] 2.96 µM

C[C@@H]1CCN(C(=O)[C@H](CCCN=C(N)N)NS(=O)(=O)c2cccc3c2NC[C@H](C)C3)[C@@H](C(=O)O)C1
inactive: [10] | [1] | [7] | [8] | [13] | [14] | [15] | [16] | [17] | [18]

CC1(C)O[C@@H]2C[C@H]3[C@@H]4CCC5=CC(=O)C=C[C@]5(C)[C@@]4(F)[C@@H](O)C[C@]3(C)[C@]2(C(=O)CO)O1
inactive: [19] | [3] | [4] | [5] | [12] | [9]
active: [2] 4.98 µM

CCCCCCOC(=O)CCC
inactive: [1] | [6] | [8] | [5] | [12]
active: [2] 15.1 µM

CC(=O)C1(C)CC2=C(CCCC2(C)C)CC1C (stereo not drawn)
active: [10] 12.8 µM | [11] 6.69 µM | [7] 100 µM | [2] 9.83 µM | [12] 36.1 µM | [14] 20 µM | [15] 11 µM | [16] 10.4 µM | [17] 10.4 µM | [18] 5.52 µM
inactive: [4] | [5]

COc1ccc(CCN2CCC(Nc3nc4ccccc4n3Cc3ccc(F)cc3)CC2)cc1
active: [11] 6.51 µM | [13] 5 µM | [15] 3.54 µM | [16] 0.992 µM | [17] 6.77 µM | [18] 2.66 µM
not listed: [4] | [5] | [7] | [12] | [19]
inactive: all other assays above

C=C(C)C(=O)OCC(CC)(COC(=O)C(=C)C)COC(=O)C(=C)C
active: [7] 98.5 µM | [13] 26.3 µM | [17] 19.7 µM
inactive: [10] | [2] | [14] | [15] | [16] | [18]

CN(c1nccc(=O)[nH]1)C1CCN(c2nc3ccccc3n2Cc2ccc(F)cc2)CC1
not listed: [3] | [11] | [19]
inactive: all other assays above

CS(C)=O
inactive: [6] | [2] | [8] | [3] | [4] | [12] | [9]

CC(C)(CO)[C@@H](O)C(=O)NCCC(=O)O
inactive: [19] | [2] | [8] | [5] | [12] | [9]

OCCCCC(O)CO (stereo not drawn)
inactive: [1] | [6] | [2] | [3] | [4] | [9]

C=CCN(CC=C)CC=C
inactive: [1] | [2] | [3] | [4] | [5]

CC(=O)OCCCc1ccccc1
inactive: [6] | [2] | [8] | [4] | [5] | [12]

CCCCC1(COC(=O)CCC(=O)O)C(=O)N(c2ccccc2)N(c2ccccc2)C1=O
inactive: [7] | [4]

COC(=O)c1ccc(C)cc1C1=NC(C)(C(C)C)C(=O)N1 (stereo not drawn) (tested in a mixture with another compound)
inactive: [6] | [5]

CC(=O)c1ccccn1
inactive: [4] | [5] | [12] | [9]

CC(C)CCOC(=O)c1ccccc1
inactive: [3] | [5] | [9]

COc1ccccc1[N+](=O)[O-]
inactive: [2] | [3] | [4] | [5]

CCCC[P+](CCCC)(CCCC)CCCC
inactive: [6] | [2] | [4] | [9]

C=C1CC[C@H](O)C/C1=C/C=C1\CCC[C@]2(C)[C@@H]([C@H](C)/C=C/[C@H](C)C(C)C)CC[C@@H]12
inactive: [7] | [5]

CCCC[O][Al]([O]CCCC)[O]CCCC
inactive: [5]

Reference: PubChem BioAssay (EPA / NIEHS)
